Source: PubChem
Dicer inh: human Dicer pre-microRNA cleavage inhibition; AID 1347074; hit rate 6% among 47,000; cat-ELCCA pre-miR-21 Dicer processing, chemiluminescence; hits give high values; z-score at 25 µM; Q9UPY3; in the data active = z-score above about 3, passing the limit was not always enough;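 also: higher signal means more uncleaved substrate so more Dicer inhibition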
Target sequence (Q9UPY3 whole entry, looked up): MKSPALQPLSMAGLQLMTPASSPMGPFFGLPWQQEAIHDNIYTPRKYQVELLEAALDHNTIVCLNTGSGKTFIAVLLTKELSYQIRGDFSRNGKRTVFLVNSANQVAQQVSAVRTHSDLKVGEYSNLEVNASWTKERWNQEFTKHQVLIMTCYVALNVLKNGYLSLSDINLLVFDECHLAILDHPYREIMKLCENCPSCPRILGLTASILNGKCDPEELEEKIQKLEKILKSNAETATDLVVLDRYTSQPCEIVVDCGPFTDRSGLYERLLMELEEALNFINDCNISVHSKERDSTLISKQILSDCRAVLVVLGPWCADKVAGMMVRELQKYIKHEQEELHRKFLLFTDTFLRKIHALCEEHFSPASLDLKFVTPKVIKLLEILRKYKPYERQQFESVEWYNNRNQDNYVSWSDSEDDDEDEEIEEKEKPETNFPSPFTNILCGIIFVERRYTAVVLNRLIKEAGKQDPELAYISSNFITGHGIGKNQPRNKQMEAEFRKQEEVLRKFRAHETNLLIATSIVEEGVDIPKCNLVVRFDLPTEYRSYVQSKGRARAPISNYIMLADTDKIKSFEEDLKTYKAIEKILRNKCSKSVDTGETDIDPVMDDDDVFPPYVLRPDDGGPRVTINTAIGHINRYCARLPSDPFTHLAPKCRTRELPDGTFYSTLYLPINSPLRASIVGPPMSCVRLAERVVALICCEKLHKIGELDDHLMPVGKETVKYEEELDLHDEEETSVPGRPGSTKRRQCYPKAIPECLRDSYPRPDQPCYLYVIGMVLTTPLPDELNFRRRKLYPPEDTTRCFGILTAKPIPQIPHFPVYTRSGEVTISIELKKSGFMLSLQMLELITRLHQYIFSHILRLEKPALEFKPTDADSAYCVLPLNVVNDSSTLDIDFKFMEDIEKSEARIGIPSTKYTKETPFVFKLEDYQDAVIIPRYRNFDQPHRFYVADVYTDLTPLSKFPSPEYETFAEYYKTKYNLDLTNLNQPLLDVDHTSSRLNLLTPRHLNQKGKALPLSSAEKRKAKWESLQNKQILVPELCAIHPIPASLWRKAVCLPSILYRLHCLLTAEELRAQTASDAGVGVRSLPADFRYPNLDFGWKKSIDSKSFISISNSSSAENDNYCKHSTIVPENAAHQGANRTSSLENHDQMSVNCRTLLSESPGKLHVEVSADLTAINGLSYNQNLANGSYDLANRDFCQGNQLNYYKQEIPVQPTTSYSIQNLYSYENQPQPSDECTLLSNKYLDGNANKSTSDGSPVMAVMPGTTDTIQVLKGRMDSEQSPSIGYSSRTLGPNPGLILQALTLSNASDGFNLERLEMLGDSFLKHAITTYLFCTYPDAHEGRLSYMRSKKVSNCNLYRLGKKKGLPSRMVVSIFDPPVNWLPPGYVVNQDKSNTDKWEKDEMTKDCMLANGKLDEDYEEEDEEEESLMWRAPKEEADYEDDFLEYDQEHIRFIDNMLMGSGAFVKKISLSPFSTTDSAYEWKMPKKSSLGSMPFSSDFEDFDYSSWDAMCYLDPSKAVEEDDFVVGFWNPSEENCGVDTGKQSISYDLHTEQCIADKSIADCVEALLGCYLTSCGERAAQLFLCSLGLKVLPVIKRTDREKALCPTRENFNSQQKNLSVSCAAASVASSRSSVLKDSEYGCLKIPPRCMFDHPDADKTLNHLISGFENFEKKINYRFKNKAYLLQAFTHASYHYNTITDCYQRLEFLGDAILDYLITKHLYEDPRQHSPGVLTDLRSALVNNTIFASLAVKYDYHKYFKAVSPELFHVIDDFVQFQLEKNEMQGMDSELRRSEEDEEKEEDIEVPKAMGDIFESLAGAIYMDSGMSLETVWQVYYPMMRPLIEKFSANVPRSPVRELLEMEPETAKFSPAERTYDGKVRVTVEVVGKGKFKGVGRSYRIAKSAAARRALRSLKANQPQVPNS
Hits are given with their value; i = inactive. This excerpt belongs to a sample that is enriched for hits.

SMILES | Dicer inh
O=c1oc2c(-c3ccc(Cl)cc3)cc(O)cc2s1 | 12
COC(=O)COc1ccc(C2C(C(=O)OC)=C(C)NC3=C2C(=O)c2ccccc23)cc1 (centres undefined) | i
CCOC(=O)c1c(N/N=C\c2ccccc2[N+](=O)[O-])n[nH]c1C | i
Cc1ccc(S(=O)(=O)Nc2n[nH]c(-c3ccc(C(C)(C)C)cc3)c2Br)cc1 | i
c1cncc(CN2CNc3nc4ccccc4n3C2)c1 | 3
CCCCOc1cccc(C2c3c(oc4ccccc4c3=O)C(=O)N2c2ccccn2)c1 (centres undefined) | 3.2
Cn1nc(-c2ccc(Sc3ccc(Cl)cc3)s2)cc1C(F)(F)F | i
CNC(=O)Cc1sc2ccc(Cl)cc2c1C | i
Cn1cnnc1SCC(=O)Nc1ccc(F)cc1F | 4.7
Cc1[nH]cnc1C(=O)N/N=C/c1ccncc1 | i
Cc1ccsc1CNC(=O)CCC(=O)O | i
O=S(=O)(c1ccc2ccccc2c1)N1CCc2ccccc2C1 | i
CCOC(=O)Nc1nc2ccc(OC)cc2s1 | i
N#CCC(=O)Nc1ccc([N+](=O)[O-])cc1 | i
COc1ccc(C2OCC3(COC(C)=O)C(C)C=C(C)C2C3C)cc1 (centres undefined) | i
COc1ccc(-c2nnc(Nc3cccc(O)c3)c3ccccc23)cc1 | 3.9
COc1ccc(-c2nc(-c3ccc(Cl)cc3)no2)cc1OC | i
CCCCCSc1nncc(=O)[nH]1 | 4.2
O=c1oc2ccccc2n1Cc1ccccc1Cl | 4.9
COc1cc(C2c3c(oc4ccccc4c3=O)C(=O)N2c2nnc(C)s2)ccc1OCCC(C)C (centres undefined) | i
O=C(Nc1ccc(Cl)cc1)/C(=C\c1cccs1)c1ccsc1 | i
Cc1ccc(C(C)(SCC(=O)O)SCC(=O)O)cc1 | i
Fc1ccc(C2CC(c3cccc4ccccc34)n3ncnc3N2)cc1 (centres undefined) | i
N=C(N)SCc1cccc(CSC(=N)N)c1F | i
N#Cc1c(NC(=O)c2ccc(Cl)cc2)sc2c1CCCC2 | i
SMILES | Dicer inh
COC(=O)n1c(=O)oc2cc(Cl)ccc21 | i
CCOc1ccc(/C=N/NC(=S)Nc2ccc(S(=O)(=O)N3CCCCC3)cc2)cc1 | 7.26
Cc1nc(-c2cc(C(C)(C)C)c(O)c(C(C)(C)C)c2)cs1 | i
Cn1c(=O)c2c(nc(C(N)=O)n2C)n(C)c1=O | i
CCN(C(C)=O)c1nc2c3ccccc3n(C(C)=O)c2s1 | i
COc1cc(C2c3c(oc4ccccc4c3=O)C(=O)N2c2nnc(C(C)C)s2)ccc1O (centres undefined) | i
O=C1OC(COc2ccccc2)CN1c1ccccc1 (centres undefined) | 3.4
O=c1oc(-c2cccs2)nc2ccccc12 | i
CCOC(=O)CN1C(=O)C(O)(CC(=O)c2ccc3c(c2)OCO3)c2ccccc21 (centres undefined) | i
COc1ccc(/C=N/NC(=O)c2nn(-c3ccc(C(C)(C)C)cc3)c(=O)c(C#N)c2C)cc1 | i
Cc1ccc(C2CC(=O)C(C)C(c3ccc(C)cc3)N2)cc1 (centres undefined) | i
Cc1c(Cl)cccc1NC(=S)N1C(C)CCCC1C (centres undefined) | i
Cc1ccc(C(=O)n2nc(C)c(Sc3ccc(C(F)(F)F)cn3)c2C)cc1 | i
Cc1cc(-c2ccccc2)nc2oc(C(=O)N/N=C/c3ccc(Cl)cc3Cl)c(N)c12 | i
Cc1cc(-c2nnc(CSc3nnc(NC(=O)c4ccccc4F)s3)o2)ccc1[N+](=O)[O-] | i
Cc1ccc(CSc2nc3ncccc3[nH]2)cc1 | 4.3
Cc1cc2nc(SCC(=O)c3ccccc3)[nH]c2cc1C | i
COc1ccc(-c2cc(-c3nnc(N)o3)no2)cc1 | i
CC(C)(C)c1csc(N/N=C/c2cccs2)n1 | i
Cc1nonc1NC(=O)OC(C)C | i
FC(F)(F)c1c2c(nc3cc(-c4ccc(Cl)cc4)nn13)-c1ccccc1C2 | i
CNC(=S)N/N=C/c1cccc2ccccc12 | i
CC(=O)c1cc2c(cc1Br)OCCCO2 | i
Cc1nc2ccccn2c1C(=O)NNS(=O)(=O)c1sc2ccc(Cl)cc2c1C | i
O=C(CSc1nncn1-c1ccc(C(F)(F)F)cc1)Nc1ccc(C(F)(F)F)cc1 | i
SMILES | Dicer inh
COc1ccc(Oc2coc3cc(OC(=O)c4cccs4)ccc3c2=O)cc1 | i
Cc1ccccc1N1CC23C=CC(O2)C(C(=O)O)C3C1=O (centres undefined) | i
O=C(NCCN1CCOCC1)c1cc2nc3c(c(C(F)(F)F)n2n1)CCc1ccccc1-3 | 4.3
O=C(N/N=C/C=C/c1ccccc1)N/N=C/C=C/c1ccccc1 | i
CC(=O)Nc1nc2c(s1)Cc1ccccc1-2 | i
CC(=O)N1c2ccccc2NC2=C(C(=O)CC(C)(C)C2)C1c1cccc(F)c1 (centres undefined) | i
Cn1c(N2CCOCC2)nc2c1c(=O)n(Cc1ccc(F)cc1)c(=O)n2C | i
CC1(C)CC(=O)C2=C(C1)Nc1ccccc1NC2c1ccc(O)c(O)c1 (centres undefined) | i
